What all share (design): scale not given: direction of the effect not stated beside the values
In assay [1] the target is Protein translocase subunit SecA (Escherichia coli (strain K12)) (UniProt P10408). Description: Assay to Identify E. coli SecA ATPase Inhibitors. The conditions noted are these: 30 µM. Type of assay: functional.
Assay [2] concerns the target T1, Ubiquitin-activating enzyme e1, putative (Leishmania donovani (strain BPK282A1)) (UniProt E9BSI1).
T1 sequence (whole entry): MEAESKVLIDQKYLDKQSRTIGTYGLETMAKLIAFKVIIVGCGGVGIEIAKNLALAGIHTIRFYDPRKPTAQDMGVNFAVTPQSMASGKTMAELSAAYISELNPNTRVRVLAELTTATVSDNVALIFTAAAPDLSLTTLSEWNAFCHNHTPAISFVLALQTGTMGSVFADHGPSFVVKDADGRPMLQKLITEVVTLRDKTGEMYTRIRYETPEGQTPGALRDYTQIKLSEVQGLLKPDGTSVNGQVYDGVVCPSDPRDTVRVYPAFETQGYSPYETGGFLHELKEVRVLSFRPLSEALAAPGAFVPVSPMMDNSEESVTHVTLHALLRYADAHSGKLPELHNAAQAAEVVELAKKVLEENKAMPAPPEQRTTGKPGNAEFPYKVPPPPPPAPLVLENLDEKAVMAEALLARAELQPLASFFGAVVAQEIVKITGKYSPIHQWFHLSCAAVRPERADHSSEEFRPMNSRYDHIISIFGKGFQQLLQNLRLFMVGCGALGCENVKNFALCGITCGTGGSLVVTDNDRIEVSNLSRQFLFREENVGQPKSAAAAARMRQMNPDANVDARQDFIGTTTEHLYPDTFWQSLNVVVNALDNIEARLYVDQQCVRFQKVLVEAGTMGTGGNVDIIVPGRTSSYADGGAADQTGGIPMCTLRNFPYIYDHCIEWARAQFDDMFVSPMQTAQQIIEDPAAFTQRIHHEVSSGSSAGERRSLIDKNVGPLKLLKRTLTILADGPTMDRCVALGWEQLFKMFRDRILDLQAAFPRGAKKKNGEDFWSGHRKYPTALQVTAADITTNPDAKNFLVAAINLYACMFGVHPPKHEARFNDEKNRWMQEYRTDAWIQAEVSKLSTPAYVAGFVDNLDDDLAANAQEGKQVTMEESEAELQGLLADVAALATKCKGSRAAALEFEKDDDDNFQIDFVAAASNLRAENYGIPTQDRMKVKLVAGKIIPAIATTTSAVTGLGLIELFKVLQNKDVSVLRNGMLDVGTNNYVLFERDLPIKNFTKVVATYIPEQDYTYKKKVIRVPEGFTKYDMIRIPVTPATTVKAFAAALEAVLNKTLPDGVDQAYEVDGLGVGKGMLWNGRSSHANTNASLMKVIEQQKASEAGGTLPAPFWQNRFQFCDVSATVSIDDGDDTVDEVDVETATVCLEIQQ
The experiment in a line: Leishmania donovani Ubiquitin Activating Enzyme (LdE1). The note with it: 30 µM. Type of assay: functional.

Assay [3] deals with AMP-activated protein kinase, AMPK (Homo sapiens) (UniProt P54646+O43741+P54619+Q9UGJ0+Q9Y478+Q13131+Q9UGI9). The experiment in a line: AMP-dependent Kinase enzyme assay. An in vitro enzyme assay that detects ADP turnover that is directly proportional to AMPK activity. This uses naive AMPK that is activated during the assay with MK-8722. Type of assay: functional. The conditions noted are these: 30 µM.

The target in assay [4] is Sialic acid-binding Ig-like lectin 9 (Homo sapiens) (UniProt Q9Y336). The experiment in a line: Hs-Siglec9 ALPHAscreen SOP 20170721. The conditions noted are these: 10 µM.
Chain of Sialic acid-binding Ig-like lectin 9 (Homo sapiens) (Q9Y336 whole entry): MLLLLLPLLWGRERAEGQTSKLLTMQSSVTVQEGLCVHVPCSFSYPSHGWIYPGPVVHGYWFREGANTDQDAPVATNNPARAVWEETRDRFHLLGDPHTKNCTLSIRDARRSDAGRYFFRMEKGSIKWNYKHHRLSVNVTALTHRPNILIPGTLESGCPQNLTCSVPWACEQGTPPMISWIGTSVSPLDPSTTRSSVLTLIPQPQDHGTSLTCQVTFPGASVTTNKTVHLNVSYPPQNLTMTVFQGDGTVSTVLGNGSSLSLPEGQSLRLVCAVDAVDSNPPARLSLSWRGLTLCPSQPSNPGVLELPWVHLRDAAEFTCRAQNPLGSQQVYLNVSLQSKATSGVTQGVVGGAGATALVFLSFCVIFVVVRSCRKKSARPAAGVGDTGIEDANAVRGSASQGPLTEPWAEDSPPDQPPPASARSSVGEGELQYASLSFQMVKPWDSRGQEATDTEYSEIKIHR
Another assay relates to Trypanosoma cruzi. The experiment in a line: Trypanosoma cruzi phosphomannomutase and mannose-1-phosphate guanylyltransferase assay. The class given is functional. The conditions noted are these: 10 µM.
Assay [5] concerns the target T2, Arginase-2, mitochondrial (Homo sapiens) (UniProt P78540).
T2 sequence (whole entry): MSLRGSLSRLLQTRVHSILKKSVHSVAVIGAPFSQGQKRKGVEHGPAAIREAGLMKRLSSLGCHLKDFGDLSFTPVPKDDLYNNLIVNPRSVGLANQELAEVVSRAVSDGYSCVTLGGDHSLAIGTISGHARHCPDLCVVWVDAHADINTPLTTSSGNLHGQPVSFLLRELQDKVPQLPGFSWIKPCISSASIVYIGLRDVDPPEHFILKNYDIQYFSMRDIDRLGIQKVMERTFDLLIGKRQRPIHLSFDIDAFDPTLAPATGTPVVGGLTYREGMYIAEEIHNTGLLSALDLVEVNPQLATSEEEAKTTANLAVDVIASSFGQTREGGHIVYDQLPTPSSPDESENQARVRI
The experiment in a line: in vitro enzyme assay to detect the production of urea directly proportional to the activity of Arginase II. Further: in the data most compounds retested in dose-response had high values. The class given is functional. The note with it: 33.3 µM.

Assay [6] concerns the target T3, Proteasome subunit beta (Trypanosoma cruzi) (UniProt O96673).
T3 sequence (whole entry): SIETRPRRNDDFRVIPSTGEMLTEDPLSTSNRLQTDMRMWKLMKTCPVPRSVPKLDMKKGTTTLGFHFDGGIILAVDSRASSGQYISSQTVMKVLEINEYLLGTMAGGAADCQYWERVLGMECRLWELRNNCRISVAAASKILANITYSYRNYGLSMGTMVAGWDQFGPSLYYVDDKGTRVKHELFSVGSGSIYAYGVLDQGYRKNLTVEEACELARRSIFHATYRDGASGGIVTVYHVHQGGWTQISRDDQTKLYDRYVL
Description: Trypanosoma cruzi proteasome chymotrypsin-like activity (TcProtChymo) assay. Further: in the data most compounds retested in dose-response had high values. Type of assay: functional. The conditions noted are these: 9.37 µM.

The next assay is filed under the species Homo sapiens. The experiment in a line: To identify inhibition of the IFN signalling (Jak-Stat) pathway via expression of an eGFP reporter gene under the control of an IFN-stimulated response element (ISRE) containing MxA promoter. Type of assay: functional. The conditions noted are these: 30 µM. (A reporter such as luciferase makes a cellular process visible.)

Assay [7] addresses T4, Tyrosyl-tRNA synthetase, putative (Trypanosoma cruzi (strain CL Brener)) (UniProt Q4DSP6).
T4 sequence (whole entry): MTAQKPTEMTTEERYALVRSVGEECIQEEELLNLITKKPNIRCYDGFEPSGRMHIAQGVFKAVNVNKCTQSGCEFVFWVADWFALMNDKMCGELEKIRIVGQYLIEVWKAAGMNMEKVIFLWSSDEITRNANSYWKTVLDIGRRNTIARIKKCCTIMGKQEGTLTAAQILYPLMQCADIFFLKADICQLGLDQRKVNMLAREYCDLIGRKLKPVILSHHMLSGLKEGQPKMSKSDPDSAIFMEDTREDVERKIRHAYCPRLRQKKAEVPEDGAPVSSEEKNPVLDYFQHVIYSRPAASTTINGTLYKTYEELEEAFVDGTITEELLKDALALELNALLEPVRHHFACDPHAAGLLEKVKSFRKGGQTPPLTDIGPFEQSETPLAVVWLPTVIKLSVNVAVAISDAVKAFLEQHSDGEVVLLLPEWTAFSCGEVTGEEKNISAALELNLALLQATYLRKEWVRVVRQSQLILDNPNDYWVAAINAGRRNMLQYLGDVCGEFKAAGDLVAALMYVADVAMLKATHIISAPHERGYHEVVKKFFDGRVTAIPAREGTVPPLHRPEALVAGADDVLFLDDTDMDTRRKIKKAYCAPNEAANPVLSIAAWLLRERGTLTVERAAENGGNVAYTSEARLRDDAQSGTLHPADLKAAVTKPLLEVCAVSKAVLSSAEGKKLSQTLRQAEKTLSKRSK
The experiment in a line: Trypanosoma cruzi tyrosyl tRNA synthetase (TcYRS) _High Tyrosine SOP. Further: in the data most compounds retested in dose-response had high values. The class given is functional. The note with it: 30 µM.

Assay [8] has as its target T4, Tyrosyl-tRNA synthetase, putative (Trypanosoma cruzi (strain CL Brener)). The experiment in a line: Trypanosoma cruzi tyrosyl tRNA synthetase (TcYRS) SOP. The class given is functional. The note with it: 30 µM.
Assay [9] has as its target Chromo domain-containing protein 1 (Saccharomyces cerevisiae (strain ATCC 204508 / S288c) (Baker's yeast)) (UniProt P32657). Description: ScCHD-1 Enzyme Inhibition Assay. Further: in the data most compounds retested in dose-response had high values. The class given is functional. The conditions noted are these: 30 µM.

SMILES strings stand for the structures. For some assays here: Results with a measured potency or affinity are listed apart.

Chain of Chromo domain-containing protein 1 (Saccharomyces cerevisiae (strain ATCC 204508 / S288c) (Baker's yeast)) (P32657 whole entry, the tested form may be a part): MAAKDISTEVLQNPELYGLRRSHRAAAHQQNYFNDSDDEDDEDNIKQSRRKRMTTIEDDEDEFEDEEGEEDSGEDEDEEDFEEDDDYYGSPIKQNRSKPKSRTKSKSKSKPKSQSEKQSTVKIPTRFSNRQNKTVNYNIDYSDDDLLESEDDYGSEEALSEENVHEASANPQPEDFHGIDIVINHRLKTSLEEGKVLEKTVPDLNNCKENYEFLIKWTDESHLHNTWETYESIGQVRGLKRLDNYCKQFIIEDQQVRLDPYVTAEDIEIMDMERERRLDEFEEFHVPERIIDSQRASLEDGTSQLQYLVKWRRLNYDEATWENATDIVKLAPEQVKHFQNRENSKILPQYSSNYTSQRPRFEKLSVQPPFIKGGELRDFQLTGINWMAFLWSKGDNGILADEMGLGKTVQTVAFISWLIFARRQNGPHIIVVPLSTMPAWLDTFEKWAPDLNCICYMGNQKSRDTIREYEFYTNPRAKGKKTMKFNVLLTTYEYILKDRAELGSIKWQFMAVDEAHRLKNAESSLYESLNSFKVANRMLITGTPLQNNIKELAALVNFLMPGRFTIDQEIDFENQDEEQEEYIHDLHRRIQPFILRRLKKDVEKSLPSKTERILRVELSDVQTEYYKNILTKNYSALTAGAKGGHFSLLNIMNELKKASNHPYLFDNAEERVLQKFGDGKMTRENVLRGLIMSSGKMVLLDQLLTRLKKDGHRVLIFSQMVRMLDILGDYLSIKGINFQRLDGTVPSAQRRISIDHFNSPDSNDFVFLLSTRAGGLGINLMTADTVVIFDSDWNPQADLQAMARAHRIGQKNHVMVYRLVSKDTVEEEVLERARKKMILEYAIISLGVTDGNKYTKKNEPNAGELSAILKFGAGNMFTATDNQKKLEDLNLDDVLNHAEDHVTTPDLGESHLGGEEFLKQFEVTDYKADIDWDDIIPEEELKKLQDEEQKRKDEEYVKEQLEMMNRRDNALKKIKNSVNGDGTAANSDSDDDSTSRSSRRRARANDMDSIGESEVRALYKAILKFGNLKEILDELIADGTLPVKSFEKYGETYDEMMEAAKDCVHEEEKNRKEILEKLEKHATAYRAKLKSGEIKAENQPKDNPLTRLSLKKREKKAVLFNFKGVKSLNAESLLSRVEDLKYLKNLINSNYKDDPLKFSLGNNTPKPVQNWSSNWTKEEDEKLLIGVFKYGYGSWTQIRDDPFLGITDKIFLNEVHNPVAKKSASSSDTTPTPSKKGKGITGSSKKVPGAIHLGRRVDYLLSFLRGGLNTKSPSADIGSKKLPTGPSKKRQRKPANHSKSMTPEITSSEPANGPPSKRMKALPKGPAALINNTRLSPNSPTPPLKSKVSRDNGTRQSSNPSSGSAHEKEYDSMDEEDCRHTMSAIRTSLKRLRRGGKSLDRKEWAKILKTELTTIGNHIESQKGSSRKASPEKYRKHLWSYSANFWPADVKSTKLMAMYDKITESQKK
Chain of Protein translocase subunit SecA (Escherichia coli (strain K12)) (P10408 whole entry): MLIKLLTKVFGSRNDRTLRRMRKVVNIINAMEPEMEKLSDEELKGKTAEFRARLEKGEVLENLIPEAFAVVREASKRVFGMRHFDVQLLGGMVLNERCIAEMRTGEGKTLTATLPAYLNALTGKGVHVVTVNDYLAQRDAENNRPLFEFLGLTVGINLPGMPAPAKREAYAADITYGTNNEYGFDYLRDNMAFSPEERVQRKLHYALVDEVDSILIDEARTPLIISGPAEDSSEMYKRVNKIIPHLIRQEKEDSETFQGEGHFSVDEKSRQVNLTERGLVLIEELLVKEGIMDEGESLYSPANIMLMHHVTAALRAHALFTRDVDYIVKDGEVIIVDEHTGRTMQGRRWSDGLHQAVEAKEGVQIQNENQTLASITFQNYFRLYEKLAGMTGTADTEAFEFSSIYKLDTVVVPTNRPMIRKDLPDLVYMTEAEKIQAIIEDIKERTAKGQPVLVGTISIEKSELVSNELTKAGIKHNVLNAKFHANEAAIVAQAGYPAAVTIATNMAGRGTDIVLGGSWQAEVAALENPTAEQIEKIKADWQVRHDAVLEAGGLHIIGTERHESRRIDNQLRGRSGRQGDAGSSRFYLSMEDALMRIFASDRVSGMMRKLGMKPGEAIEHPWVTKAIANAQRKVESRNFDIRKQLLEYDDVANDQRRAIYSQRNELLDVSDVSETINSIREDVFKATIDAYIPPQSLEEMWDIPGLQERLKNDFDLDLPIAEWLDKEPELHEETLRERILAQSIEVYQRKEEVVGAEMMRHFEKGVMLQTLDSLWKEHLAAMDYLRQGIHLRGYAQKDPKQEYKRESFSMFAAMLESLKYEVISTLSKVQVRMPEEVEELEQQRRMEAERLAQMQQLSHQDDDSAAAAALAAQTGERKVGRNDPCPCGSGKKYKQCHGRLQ

`COc1cccc(CN2CCN(C(=O)CN3CCOCC3)CC2)n1`: the Percent Effect in assay [1] was 0.629%; in [2], -10.5%; in [3], -3.06%; in assay [4] it was 3.57%; in the assay with Trypanosoma cruzi, 4.76%; in [5], 3.6%. In addition, the Percent Effect in assay [6] was 4.99%; in the assay filed under Homo sapiens, 7.19%; in [7], 2.46%; in assay [8] it was 6.17%; in assay [9] it was 2.89%.

As to `COCCN1CCC2(CCCN(C(=O)c3cnoc3C)C2)C1=O` (stereo not given), the Percent Effect in [1] was 0.295%; in [2], 8.22%; in assay [3], 3.34%; in assay [4], 5.08%; with Trypanosoma cruzi it was -6.55%; in assay [5] it was -3.19%. The Percent Effect is 12.2% in assay [6]; 0.796% in the assay listed under Homo sapiens; 4.17% in [7]; 3.7% in assay [8]; -5.73% in assay [9].

Take `Cc1noc(C)c1C(=O)NCC(c1ccc(F)cc1)N(C)C` (stereo not given): the Percent Effect in assay [1] is -3.62%; in assay [2] it was 8.11%; in assay [3], 1.69%; in [4], -12.4%; in the assay with Trypanosoma cruzi, -3.25%; in [5], 0.924%. Further, the Percent Effect in assay [6] was determined as 0.898%; in the assay filed under Homo sapiens, 16.5%; in [7], 5.94%; in [8] it was 13.4%; in assay [9], 0.216%.

Consider `O=C(C1=CC2(CCNCC2)c2ccccc21)N1CCCC1`, for which the Percent Effect in assay [1] was -0.609%; in assay [2], 2.67%; in [3] it was 6.96%; in assay [4], -3.45%; in the assay with Trypanosoma cruzi it was -7.53%; in assay [5] it was -56.1%. Moreover, the Percent Effect in [6] was 7.52%; in the assay listed under Homo sapiens, -19.8%; in assay [7], -3.12%; in [8] it was 2.5%; in [9], -6.64%.

With `COCCn1nc(C(=O)N2CCCC2c2cccc(F)c2)ccc1=O` (stereo not given), the Percent Effect in assay [1] was -0.858%; in [2] it was 5.41%; in [3], -0.552%; in assay [4], 11.3%; in the assay on Trypanosoma cruzi, 2.9%; in assay [5] it was 10%. Besides, the Percent Effect in assay [6] was 8.1%; in the assay filed under Homo sapiens, -4.91%; in [7], -0.529%; in [8], -2.44%; in assay [9], -0.976%.

Regarding `CCOCCCNC(=O)c1cc(C(C)C)nc(N2CCCCCC2)n1`, the Percent Effect in assay [1] was 0.305%; in [2], -12%; in [3], 4.38%; in [4] it was -7.72%; with Trypanosoma cruzi, -5.5%; in assay [5] it was -16%. In addition, the Percent Effect was 16.3% in [6]; 17% in the assay filed under Homo sapiens; 10.6% in assay [7]; 12.8% in assay [8]; -11.2% in assay [9].

For the molecule `Cc1ccc(S(=O)(=O)NCCNC(=O)c2ccoc2)cc1F`, the Percent Effect in assay [1] was -4.47%; in [2], 13.3%; in assay [3] it was 4.57%; in assay [4], 12.1%; with Trypanosoma cruzi, 5.75%; in assay [5], 5.21%. Besides, the Percent Effect was determined as 15.5% in assay [6]; 16.4% in the assay filed under Homo sapiens; 3.83% in assay [7]; 13.6% in [8]; 86.1% in assay [9].

Regarding `CCc1cnc(CN2CCCC2c2noc(C3CC3)n2)o1` (stereo not given), the Percent Effect in [1] was -2.28%; in assay [2], 10.8%; in assay [3], -15.2%; in [4], -4.49%; with Trypanosoma cruzi it was 5.94%; in [5], -18.4%. Further, the Percent Effect in assay [6] was 23.6%; in the assay filed under Homo sapiens it was 25.5%; in assay [7], 9.36%; in [8], 18.5%; in [9], -9.7%.

Consider `CC(=O)N(Cc1noc(C)n1)C1CCN(Cc2ccon2)C1` (stereo not given), for which the Percent Effect was -2.71% in assay [1]; 21.5% in assay [2]; -1.98% in [3]; -4.08% in assay [4]; 1.13% with Trypanosoma cruzi; -3.66% in assay [5]. The Percent Effect in assay [6] is 22.3%; in the assay listed under Homo sapiens, 10.2%; in assay [7], 3.12%; in assay [8], 15.2%; in assay [9] it was 52.1%.

In the case of `CC(=O)NCCNC(=O)N(C)Cc1ccc2c(c1)OCCO2`, the Percent Effect is -3.01% in [1]; 0% in [2]; -0.74% in [3]; -6.13% in assay [4]; -4.92% in the assay with Trypanosoma cruzi; 6.1% in [5]. The Percent Effect in [6] was 1.79%; in the assay listed under Homo sapiens, 7.44%; in assay [7], 4.95%; in assay [8], 13.4%; in assay [9], -1.92%.

For the origin of these results see ChEMBL document CHEMBL3988442, “University of Dundee, Small-Polar-MMV Screening Library” (2021).
